Measured values from PubChem BioAssay AID1159580 (chemical genetic matrix, 2015).
In all, about 5,500 compounds went through this assay and about 2,000 (36%) were called active. Inconclusive results (about 18%) are left out. No stated cut-off is given here; in the data, active means normalized growth mostly below about 0.91 (no sharp cut-off); inconclusive means no clear call, values can overlap the other calls; inactive means mostly above about 0.92. The list shows a part of the results.

Assay: chemical genetic growth profiling, strain panel (AID 1159580);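 further: tested at 20 µM; growth read once vehicle control cultures reached saturation at 30 °C; 1 = growth at the plate median or of vehicle wells; lower values mean less growth of the strain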
Conditions: S. cerevisiae deletion strains, growth OD
[1] = locus YAL040C, strain CLN3, hits give low values
[2] = locus YCL061C, strain MRC1 (second series), hits give low values
[3] = locus YDR150W, strain NUM1, hits give low values
[4] = locus YDR363W, strain ESC2, hits give low values
[5] = locus YER002W, strain NOP16, hits give low values
[6] = locus YNL153C, strain GIM3, hits give low values
[7] = locus YNL175C, strain NOP13, hits give low values
[8] = locus YNL197C, strain WHI3, hits give low values
[9] = locus YNL224C, strain SQS1, hits give low values
[10] = locus YNL322C, strain KRE1, hits give low values
[11] = locus YOR083W, strain WHI5 (second series), hits give low values
[12] = locus YPL055C, strain LGE1, hits give low values

Measured: normalized growth

CCC(=O)c1ccc2c(c1)N(CCCN(C)C)c1ccccc1S2
inactive: [1] 0.997 | [2] 1 | [3] 1.01 | [4] 1.02 | [5] 1.01 | locus YGR229C, strain SMI1, hits give low values 0.986 | locus YJR075W, strain HOC1, hits give low values 0.985 | [6] 1.16 | [7] 1.02 | [8] 1.05 | [9] 1.07 | [10] 0.971 | [11] 1 | [12] 0.988

CC(=O)NNC(=O)N1Cc2ccccc2Oc2ccc(Cl)cc21
inactive: locus YAL013W, strain DEP1, hits give low values 1.04 | [1] 1 | [2] 1.02 | [3] 1.02 | [4] 1.03 | [5] 1 | locus YMR307W, strain GAS1, hits give low values 0.997 | [6] 1.02 | [7] 0.989 | [8] 1.01 | [9] 0.984 | [10] 1.03 | [11] 1.01 | [12] 1.04 | locus YPL241C, strain CIN2, hits give low values 1
